MCF10A rerep: DNA re-replication induction in MCF 10a cells; MCF 10A DNA re-replication, Hoechst nuclear intensity, 48 h; Potency, µM (doses to about 46.1 µM), for inactives: at the top dose activity, positive = re-replication, actives largely listed as activators; hit rate 2.9% among 350,000; note: % of control where 0% means no effect; nearly all actives have a fitted effect of over 50% in size
HT1080-NT tox: kills 2HG-producing HT-1080-NT fibrosarcoma cells | HT-1080-NT fibrosarcoma viability, CellTiter-Glo ATP luminescence, 48 h | hit rate 1.6% among 360,000 | Potency, µM (titrated, usually from 46.1 µM), for inactives: top-dose activity, negative = less viability, most hits filed as cytotoxic;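 note: NT is the 2HG producing partner of a matched IDH1 knockdown line; 0% = DMSO-treated cells and -100% = media-only wells without cells; nearly all actives have a fitted effect of over 55% in size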
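Toxicity toward the 2HG-producing NT line was scored as %Activity, normalised to DMSO and no-cell wells, from CellTiter-Glo luminescence after 48 hours' treatment.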
SW480 rereplic: induces DNA re-replication in SW480 colon adenocarcinoma cells; AID 624297; SW480 DNA re-replication, Hoechst DNA content imaging, 48 h; Potency, µM (top dose mostly 46.1 µM), inactives show top-dose re-replication activation, hits mostly activators; hit rate 1.8% among 340,000; note: % of control where 0% means no effect; nearly all actives have a fitted effect of over 55% in size
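Hoechst fluorescence of nuclei (405 nm excitation, 500-530 nm emission) measured by plate-scanning imager after 48 hr compound exposure at 37 C; re-replication scored as increased number of nuclei with elevated intensity.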
KB-3-1 cytotox: kills parental KB-3-1 adenocarcinoma cells; AID 1347075; KB-3-1 viability, CellTiter-Glo ATP luminescence, 72 h; Potency, µM (top dose mostly 46.1 µM), usual class: cytotoxic; hit rate 1.4% among 400,000; note: % is set by controls: 0 for no effect and ±100 for the full control effect; nearly all actives have a fitted effect of over 60% in size
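72 h, 37 °C compound treatment of KB-3-1 parental cells; CellTiter-Glo added, 10 min, luminescence read. Data corrected against DMSO-only plates and normalized before curve fitting.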
KB-V1 cytotox: KB-V1 MDR subline cytotoxicity; KB-V1 MDR cells viability, CellTiter-Glo, 72 h; hit rate 3.4% among 400,000; Potency, µM (series often up to 46.1 µM), most hits filed as cytotoxic; AID 1347076; note: % is set by controls: 0 for no effect and ±100 for the full control effect; nearly all actives have a fitted effect of over 60% in size
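Readout: CellTiter-Glo luminescence, 10 min after addition. Cells: KB-V1 MDR subline, 72 h at 37 degrees C with compound. Analysis: corrected, normalized data fitted to concentration-effect curves.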
HT1080 IDH1KD tx: HT-1080 IDH1 knockdown cell toxicity (counter line). HT-1080 IDH1 knockdown viability, ATP luminescence, 48 h. Potency, µM (highest dose often 46.1 µM), for inactives: at the highest dose activity, negative = toxicity, most hits filed as cytotoxic. hit rate 2% among 360,000;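 note: 0% = DMSO wells and -100% = cell-free medium wells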
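IDH1KD HT-1080 cells, 750/well, RPMI + 5% FBS; compound pinned after 2 h settling; 48 h, 37 °C; CellTiter-Glo luminescence; % activity normalised to DMSO and no-cell wells; curves fitted, classed by r2 and efficacy.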
The depositor's hits bear a star; i = inactive; u = inconclusive; x = no result shown; [ ] = dose if it differs, or a comment. Shown are actives, neighbours in structure and some others; about 7.9% of the full set was active somewhere. Calls come from the whole dose curve; as a rule, active = well fitted curve in the direction sought with a large enough effect; inconclusive = small, poorly fitted or top-dose-only effect, or another doubt; inactive = no such curve, though single readings can be large; an effect the other way counts as inactive or inconclusive. Potency is the fitted concentration of half-maximal effect.

SMILES	MCF10A rerep	HT1080-NT tox	SW480 rereplic	KB-3-1 cytotox	KB-V1 cytotox	HT1080 IDH1KD tx
CN(Cc1ccccc1)C(=O)c1ccc2c(c1)N(Cc1ccc(Cl)cc1)C(=O)c1ccccc1S2=O (stereo not given)	x	x	x	16µM*	u	x
COc1cc2nc(N3CCN(C)CC3)nc(NC3CCN(C)CC3)c2cc1OC	x	-10%	x	x	x	-12%
CC(=O)N1Cc2cc(C(=O)NCC(F)(F)F)nc(-c3cccc(-c4cccnc4)c3)c2[C@H]1CCO	x	-4%	x	i	i	16%
CCC(=O)N1CCN(c2ccc(NC(=O)c3ccco3)cc2Cl)CC1	-2%	11%	1%	i	u	12%
O=C(CNC(=S)N(CCCN1CCOCC1)Cc1cccs1)NCCCN1CCOCC1	0%	13%	2%	i	i	10%
CC(C)CN(C(=O)CN(C)S(=O)(=O)c1ccc(Cl)cc1)C1CCS(=O)(=O)C1 (stereo not given)	1%	0%	2%	i	i	1%
CCn1c(COc2ccccc2C)nnc1SCC(=O)Nc1ccc2c(c1)OCCO2	u	5%	-9%	i	4.6µM*	0%
O=C(Cc1ccc(Cl)cc1Cl)Nc1cccc(S(=O)(=O)Nc2ccccc2F)c1	u	0%	-2%	u	21µM*	-26%
Nc1cccc2nc3ccccc3cc12	-5%	18µM*	-93%	u	i	13µM*
CCCCCCN(CCCCCC)c1ccc(/C=C/c2ccnc3ccccc23)cc1	x	x	x	u	i	x
Cn1c(=N)n(CC(O)c2cccc3ccccc23)c2ccccc21 (stereo not given)	16%	23µM*	u	u	u	-9%[9.24 µM]
COc1ccc(Cl)cc1C(Nc1cccnc1)c1ccc2cccnc2c1O (stereo not given)	u	u	7.3µM*	u	u	10µM*
S=C(NNc1cccc(Cl)c1)NC1CCCCC1	u	u	u	i	i	15µM*
Cc1ccc(NC(=O)CN2C(=O)NC3(CCCCCC3)C2=O)cc1Cl	u	0%	5%	x	x	-20%
CCOc1ccc2nc(N3CCCC(C(=O)NCCc4ccc(OC)cc4OC)C3)sc2c1 (stereo not given)	x	x	x	i	i	x
CCN1CCS/C1=C\C=C\C1=[N+](CC)CCS1	u	4.6µM*	-67%	i	i	5.2µM*
Cc1nn(Cc2ccc(F)cc2)c(C)c1NC(=O)c1cnn2c1NC(c1ccccc1)CC2C(F)(F)F (stereo not given)	-2%	10%[9.24 µM]	0%	i	i	-1%
CC(=O)N1CCc2cc(S(=O)(=O)NCCC(=O)N3CCN(Cc4ccccc4)CC3)ccc21	26%	-24%	3%	u	16µM*	-5%
Cc1ccc2c(c1)c1c3n2CCN(C(=O)c2cccc(C(F)(F)F)c2)C3CCC1 (stereo not given)	x	x	x	i	i	x
CC(=O)Nc1cccc(C(=O)/C=C/c2ccc(N(C)C)cc2)c1	u	3%	u	i	u	1%
COc1cc2nc(C)sc2cc1SC	1%	4%	-4%	i	i	8%
FC(F)(F)c1cccc(CN2CCC(c3cc(-c4cccs4)n[nH]3)CC2)c1	13µM*	7.3µM*	u	u	u	5.2µM*
CCOc1cc(/C=N/NC(=O)c2cccc([N+](=O)[O-])c2)ccc1OS(=O)(=O)c1ccccc1	19%	u	15%	u	13µM*	u
COc1ccccc1-c1c(C)nn2c(N3CCN(c4cccc(Cl)c4)CC3)cc(C)nc12	x	x	x	i	i	x
CC(C)NC(=O)c1cc(C2CCCCN2C(=O)OCCF)on1 (stereo not given)	x	0%	x	i	i	18%
SMILES	MCF10A rerep	HT1080-NT tox	SW480 rereplic	KB-3-1 cytotox	KB-V1 cytotox	HT1080 IDH1KD tx
CCCS(=O)(=O)NC(=O)C1(C)CCCN(C(=O)c2ccc(SC(F)(F)F)cc2)C1 (stereo not given)	x	22%	x	i	i	1%
N#Cc1ncc(Cc2ccccc2)nc1C#N	u	-23%	15%	i	i	u
CN=C(N)NC(=O)Nc1c(C)cccc1C	0%	0%	16µM*	i	i	16%
COc1ccccc1NNC(=O)c1cc(C(C)(C)C)nn1Cc1ccccc1	17%	-2%	10%	i	u	-10%
CCn1c2ccccc2c2cc(NC(=O)COc3ccc(OC)cc3)ccc21	0%	u	-11%	i	i	12%
C/C(=N\NC(=O)C1(C)CC1(Br)Br)c1ccc(NC(=O)c2ccc(C)o2)cc1 (stereo not given)	u	0%	2%	u	21µM*	-9%
CCOc1ccc2cc(/C=C/C(=O)c3ccco3)c(Cl)nc2c1	5.8µM*	-18%	16µM*	u	u	9%
CCOc1ccccc1C(=O)NC1CCN(CC(=O)Nc2cc(OC)ccc2OC)CC1	-2%	12%	-15%	i	i	3%
CCCCn1c(O)c2n(c1=O)Cc1ccccc1N=C2c1ccc(C)cc1	x	0%	x	i	i	-3%
CN1CCN(C(=O)CCN2C(=O)/C(=C/c3ccc(F)cc3)SC2=S)CC1	u	-7%	-2%	21µM*	i	-10%
Cc1ccc(-n2ncc3c(NCCO)ncnc32)cc1Cl	x	x	x	i	5.8µM*	x
O=S(=O)(c1ccc(Cl)cc1)c1snnc1-c1ccccc1	u	12µM*	u	5.8µM*	u	7.3µM*
O=C(Cn1ncc2c3ccccc3n(Cc3ccccc3)c2c1=O)N1CCN(c2ccccn2)CC1	-11%	2%	-3%	i	i	-5%
CNC(=O)/C(C#N)=C/c1cn(CC(=O)OC)c2ccccc12	u	9%	-47%	i	i	11%
COc1ccc(-c2nc3c(c(=O)[nH]c(=O)n3Cc3ccccc3)n2Cc2ccccc2)cc1	u	u	3%	u	3.7µM*	u
Fc1ccc(Oc2nc(-c3ccccc3)nnc2C(F)(F)F)cc1	u	7%	2%	i	i	18%
CCOc1ccc2c(c1)c1nnc(SCC(=O)NC3CC3)nc1n2C	-6%	2%	-47%	i	i	-5%
COc1cc(N2CCCC2)c(OC)cc1/C=C(/C#N)c1ccc(Br)cc1	23µM*	1%	2%	i	i	11%

Source: PubChem
